Records with an inconclusive call do not appear. Activity calls are given as the source filed them. The call rests on the fitted dose curve; in most records, active means well fitted inhibition curve with a large enough effect; inconclusive means small, poorly fitted or top-dose-only effect; inactive means flat fitted curve, though single readings scatter. Where a SMILES comes first, the peptide text is derived from it. [ ]: non-standard residue; d: D form. The star is where a group is joined. Dolaproine = CO[C@@H]([C@@H]1CCCN1)[C@@H](C)C(=O)O; Dil = CC[C@H](C)[C@H](NC)[C@@H](CC(=O)O)OC; Doe = c1ccc(C[C@H](N*)c2nccs2)cc1; Aib = CC(C)(N)C(=O)O
On the % scale 0 is the no-effect control and ±100 the full control effect; potency means the concentration at half of the fitted maximal effect.

This assay concerns KB-3-1. Nature of the assay: Cytotoxic Profiling of Annotated Libraries Using Quantitative High-Throughput Screening (AID 1296008). Further: nearly all actives have a fitted effect of over 60% in size. The note with it: Five cell lines viability, CellTiter-Glo ATP luminescence, 48-72 h; max response: hits give low values. The text has this: Cell-based phenotypic screening is a commonly used approach to discover biological pathways, novel drug targets, chemical probes and high-quality hit-to-lead molecules. Many hits identified from high-throughput screening campaign are ruled out through a series of follow-up potency, selectivity/specificity, and cytotoxicity assays. Prioritization of molecules with little or no cytotoxicity for a more in-depth downstream evaluation influence the future direction of projects, so cytotoxicity profiling of the screening libraries at early stage is essential for increasing the likelihood of candidate success. […] For the annotated library, we also examined the primary targets and mechanistic pathways regularly associated with cell death. To our knowledge, this is the first study to use high-throughput screening to profile large libraries for cytotoxicity assessment in both normal and cancer cell lines. In summary, the results generated here constitutes a valuable resource for the scientific community and provides insight on identifying cytotoxic compounds with particular mechanisms of action, and prioritizing compounds with suitable cytotoxicity profile for further evaluation.
A pintool (Kalypsys) was used to transfer 23 nL of compound solution to the 1536-well assay plates. After 48 or 72 hr incubation at 37 degree Celsius, 5% CO2 and 95% humidity, 2.5 uL of CellTiter-Glo (Promega) was dispensed into each well using a dispenser (Aspect Automation, St. Paul, MN) with solenoid valves (Lee Valves, Westbrook CT). Plates were left at room temperature for 10 min before imaging the ATP-coupled luminescence using a ViewLux microplate imager (PerkinElmer, Waltham, MA).
(In general: Cellular ATP, detected with luciferase, serves as a proxy for viable cell number.)
Consider `COC1CC(O[C@H]2CC[C@]3(C)C4CC[C@]5(C)[C@@H](C6=CC(=O)OC6)[C@@H](OC(C)=O)C[C@]5(O)C4CC[C@@H]3C2)OC(C)C1O` (stereo not given in full), for which the Potency was 563 nM (active).

On to `CNC(C)CC1CCCCC1` (stereo not given), for which the max response is -19.8% (inactive).

Take `CC[C@H](C)[C@@H]([C@@H](CC(=O)N1CCC[C@H]1[C@H](OC)[C@@H](C)C(=O)N[C@@H](Cc1ccccc1)c1nccs1)OC)N(C)C(=O)[C@@H](NC(=O)C(C)(C)N)C(C)C` (H-[Aib]V[Dil][Dolaproine]-Doe): the Potency is 1 nM (active).

Take `C[C@@H]1[C@H]2Cc3ccc(O)cc3[C@]1(C)CCN2C`: the max response was -14.3% (inactive).

Take `COC1CC(OC2CCC3(C=O)C(CCC4C3CCC3(C)C(C5=CC(=O)OC5)CCC43O)C2)OC(C)C1O` (stereo not given): the Potency is 252 nM (active).

For `N#CC(O[C@@H]1O[C@H](CO)[C@@H](O)[C@H](O)[C@H]1O)c1ccccc1` (stereo not given in full), the max response was 0.785% (inactive).

Regarding `CC1=CC2/C=C(\C)CCC(O)C(O)/C=C/C(=O)OC23C(=O)NC(CC(C)C)C3C1C` (stereo not given), the max response is 9.99% (inactive).

Regarding `CCOP(=O)(OCC)Oc1ccc2c(C)cc(=O)oc2c1`, the max response was -1.13% (inactive).

For `CCOC(=O)C1(CCc2ccccc2)CCN(Cc2ccc(NC(C)=O)cc2)CC1`, the max response was -17.7% (inactive).

With `CCCCCn1cc(C(=O)C2C(C)(C)C2(C)C)c2ccccc21`, the max response is 5.27% (inactive).

Turning to `COC1C=CC23c4cc5c(cc4COC2(O)CN(C)C3C1)OCO5` (stereo not given), the compound was classed as inactive.

Consider `CCOC(=O)C1(c2ccccc2)CCCN(C)CC1` (stereo not given), for which the max response was -5.26% (inactive).

Consider `COC(=O)[C@]12CCCC(C)(C)C1CCc1cc(C(C)C)c(O)c(O)c12` (stereo not given in full), for which the max response was -12.9% (inactive).

For the compound `Nc1ncnc2c1ncn2[C@@H]1O[C@@H]2COP(O)(=S)O[C@H]2[C@H]1O` (stereo not given in full), the max response is -0.196% (inactive).

Consider `C[C@]12CCC(=O)C[C@@H]1CC[C@@H]1[C@@H]2CC[C@@]2(C)[C@H]1CC[C@]2(C)O`, for which the max response was -6.75% (inactive).

For the compound `Cc1ccc2c(c1)[C@]13CCCC[C@@H]1[C@H](C2)N(C)CC3`, the max response was -5.13% (inactive).

With `C[C@H]1CN(CC[C@H](O)C2CCCCC2)CC[C@@]1(C)c1cccc(O)c1`, the max response is -5.46% (inactive).

For `CNC(C)Cc1ccccc1` (stereo not given), the max response was -8.49% (inactive).

With `CC1=CC2OC3[C@H](O)C[C@@](C)([C@]34CO4)[C@@]2(CO)[C@H](O)C1=O` (stereo not given in full), the Potency is 4610 nM (active).

Turning to `CC(=O)O[C@H]1CC[C@H]2[C@@H]3CC[C@H]4CC(=O)C=C(C)[C@]4(C)[C@H]3CC[C@]12C`, the max response was 7.22% (inactive).

For `CCCCn1cc(C(=O)c2cccc3ccccc23)c2ccccc21`, the max response is -16.1% (inactive).

`C#CC1(O)CCC2C3CCC4=CC(=O)CCC4=C3C=CC21C` (stereo not given): the Potency is 6510 nM (active).

As for `CN=C(NS(=O)(=O)c1ccc(Cl)cc1)N1C[C@H](c2ccccc2)C(c2ccc(Cl)cc2)=N1`, the max response is -19.1% (inactive).

Take `COC(=O)C1=COC(C)C2CN3CCC4(C(=O)Nc5ccccc54)C3CC12` (stereo not given): the max response was -8.2% (inactive).

As for `C[C@@H]1C[C@@H](O)[C@]2(O)O[C@@H]3C[C@@]4(C=O)C(CC[C@@H]5C4CC[C@]4(C)[C@@H](C6=CC(=O)OC6)CC[C@]54O)C[C@H]3O[C@@H]2O1` (stereo not given in full), the Potency was 100 nM (active).

With `CC(=O)OC[C@]12C[C@H](OC(=O)CC(C)C)C(C)=C[C@H]1O[C@@H]1[C@H](O)C[C@@]2(C)[C@]12CO2`, the Potency is 709 nM (active).

Turning to `COc1cccc(NCC(F)Cn2c3ccc(Br)cc3c3cc(Br)ccc32)c1` (stereo not given), the Potency was 18400 nM (active).

Take `C[C@]12CC[C@H](O)C[C@@H]1CC[C@@H]1[C@@H]2CC[C@]2(C)C(=O)CC[C@@H]12`: the call was inactive.

As for `CCN(CC)/[N+]([O-])=N/O`, the max response is -8.01% (inactive).

Take `OCCN(CCO)CCO`: the max response is 0.954% (inactive).

For the compound `CC1=CC2/C=C(\C)CCCC(O)/C=C/C(=O)OC23C(=O)NC(CC(C)C)C3C1C` (stereo not given), the result was inactive.

Turning to `CCC1C2CC3C4N(C)c5ccccc5C45CC(C2C5O)N3C1O` (stereo not given), the max response is 6.75% (inactive).

Regarding `COc1ccc2c(c1)c(CCN(C)C)cn2S(=O)(=O)c1ccccc1`, the max response was -1.74% (inactive).

For the compound `CCC(C)C1NC(=O)C(C(C)=O)=C1O` (stereo not given), the max response is -22.8% (inactive).

On to `Fc1cc(F)c2c(c1)C1C=CCC1C(c1cccnc1)N2` (stereo not given), for which the Potency is 4610 nM (active).

Regarding `C=C1CC[C@H]2[C@@H](/C=C(\C)C(=O)[C@@]3(OC(C)=O)C[C@H](C)[C@H](OC(=O)c4ccccc4)[C@@H]3[C@H]1OC(C)=O)C2(C)C`, the max response was 4.96% (inactive).

Turning to `CO[C@H]1[C@@H](O)[C@@H](C)O[C@@H](O[C@@H]2C=C3C(OC(C)=O)CC4(O)C(CC[C@]5(C)[C@@H](C6=CC(=O)OC6)CC[C@]45O)[C@@]3(C)CC2)[C@@H]1O` (stereo not given in full), the Potency was 385 nM (active).

For `CN1C(=O)C(Cc2ccc3ccccc3c2)N=C(c2ccc(O)cc2)c2cc(Cl)ccc21` (stereo not given), the max response was -24.1% (inactive).

`c1ccc([C@@H]2C[C@H]2NC2CCNCC2)cc1`: the max response was -11.5% (inactive).

In the case of `CN1CC[C@@]23CCCC[C@@H]2[C@@H]1Cc1ccc(O)cc13`, the max response was -20.8% (inactive).

(Values after PubChem BioAssay (NCATS).)
